Assay outcomes deposited in PubChem BioAssay by The Scripps Research Institute Molecular Screening Center.
Only some compounds are listed: those with a hit (about 4.1% of all), similar ones and a draw of the others.
DAX1 inh-1 – inhibits human nuclear receptor DAX1; P51843; HEK293 Gal4-DAX1 luciferase reporter, luminescence; inhibition, % at 6.75 µM; 340,000 tested, 0.99% active;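 active = inhibition above the mean over all tested compounds plus 3 SD, cut at about 4.2% in these data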;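 also: inhibition shows as a rise in luminescence from relieved DAX1 repression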
Target sequence (P51843 207-470 limits assumed): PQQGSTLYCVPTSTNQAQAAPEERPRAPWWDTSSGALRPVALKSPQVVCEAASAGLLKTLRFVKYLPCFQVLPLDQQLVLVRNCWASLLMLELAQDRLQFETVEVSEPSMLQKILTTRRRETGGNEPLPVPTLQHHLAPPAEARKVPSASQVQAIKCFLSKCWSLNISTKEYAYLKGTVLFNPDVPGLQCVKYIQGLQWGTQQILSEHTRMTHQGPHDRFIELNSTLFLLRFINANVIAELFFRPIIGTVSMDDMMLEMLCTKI
DAX1 inh-2 – DAX1 (NR0B1) inhibition, primary screen; HEK293T StAR-luciferase reporter, SF-1/DAX-1 repression relief; inhibition, % at 6.8 µM; 370,000 tested, 1.1% active;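 active = inhibition above the mean over all tested compounds plus 3 SD, cut at about 3.6% in these data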;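 also: higher inhibition means more luminescence from relief of DAX-1 repression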
ssDAF12 agonist – S. stercoralis DAF-12 activation, primary screen | activation, % at 6.8 µM | HEK293 ssDAF-12/GRIP1 lit1-tk-luc reporter, luminescence; % of 3 µM dafachronic acid response | 370,000 tested, 1% active | AID 652126;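 active = activation above the mean over all tested compounds plus 3 SD, cut at about 0.9% in these data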
hgDAF12 agonist – activates the H. glycines DAF-12 receptor ligand-binding domain; HEK293 GAL4-hgDAF12 UAS-luciferase reporter, agonist luminescence; normalized to butyrate control; activation, % at 6.8 µM; 370,000 tested, 1.8% active; AID 687014;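 active = activation above a cutoff set at the mean of all screened compounds plus 3 SD, cut at about 10% in these data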
hcDAF12 agonist – H. contortus DAF-12 activation, primary screen; HEK293 hcDAF-12 lit1-tk-luc reporter, luminescence; 0% DMSO, 100% Δ7-dafachronic acid; activation, % at 6.8 µM; 370,000 tested, 1.4% active; AID 652067;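 active = activation above the mean of all tested compounds plus 3 SD, cut at about 5.5% in these data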
LXRb hcDAF ctr – activates human LXR-beta, counter-screen for hcDAF-12 agonists; shares compounds with hcDAF12 agonist; HEK293 Gal4-LXR tk-luc reporter, luminescence, 24 h; normalized: DMSO 0%, positive control 100%; 3,400 tested, under 10 active; activation, % at 6.8 µM; AID 743027;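 active = mean percent activation of the reporter above a cutoff set as the average over tested compounds plus their standard deviation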
hcDAF12 ag – confirmation of H. contortus DAF-12 agonists; HEK293 hcDAF-12 lit1-tk-luc reporter, luminescence; % of Δ7-dafachronic acid response; shares compounds with hcDAF12 agonist; 3,400 tested, 61% active; activation, % at 6.8 µM;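 active = mean activation across triplicate tests above the threshold derived from the earlier primary screen, cut at about 5.5% in these data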
Hits are given with their value; . = inactive; / = not tested or not shown.

SMILES	DAX1 inh-1	DAX1 inh-2	ssDAF12 agonist	hgDAF12 agonist	hcDAF12 agonist	LXRb hcDAF ctr	hcDAF12 ag
C=CCS/C(N)=N\N=C\c1c(O)ccc2ccccc12	.	.	1.9	17	14	.	11
Cc1ccc(NC(=O)c2sc(N)nc2C)cc1	.	.	.	11.2	6.9	.	.
Cn1c(N)c(C(=O)CN2CCN(S(=O)(=O)c3ccccc3C#N)CC2)c(=O)n(C)c1=O	.	.	.	.	.	/	/
CC(=O)Nc1cccc(NC(=S)Nc2cccc3ccccc23)c1	.	.	0.9	.	7.6	.	.
Cc1noc(C(=O)Nc2cc(Cl)ccc2O)c1Cl	.	.	.	.	7.4	.	.
O=C(Nc1ccc(N2CCOCC2)cc1N1CCOCC1)c1ccc(F)cc1	.	.	.	.	.	/	/
CCSc1ncc(/C=N/Nc2ccc(Cl)cc2)n1C	.	.	1.6	.	11.6	.	10.0
CCc1ccc2nc3nc(C)cc(C)c3c(N)c2c1	.	.	.	.	.	/	/
COc1ccc(Cn2cc(COC(=O)Nc3ccc(F)cc3)nn2)cc1	/	.	.	.	.	/	/
O=C1N=C(N2CCOCC2)S/C1=C\c1ccc(-c2ccccc2Cl)o1	.	.	.	.	.	/	/
CN(C)CCn1c(NC(=O)c2ccc(Cl)cc2)nc2ccccc21	.	3.8	.	.	7.1	.	9.9
c1ccc2c(C3=NNC(=NC4CCCCC4)SC3)c[nH]c2c1	.	.	1.5	.	9.3	.	.
CCC1(C)N=C(c2ccc3c(c2)OCO3)CC(c2ccccc2O)N1 (configuration not stated)	.	.	.	.	7.9	.	.
COc1ccc(-c2cc(-c3ccccc3)no2)cc1	.	4.0	0.9	11	11	.	11
COC(=O)c1nc(-c2ccccc2)oc1N(C)C	.	.	.	.	.	/	/
CCOc1ccc(/C=N/NC(=O)c2ccoc2C)cc1OC	.	.	.	.	.	/	/
COc1cccc(-c2nc(-c3ccccc3)no2)c1	.	3.8	2.0	19	9.4	.	15
O=C(Oc1ccc(-c2nnco2)cc1)C1CCN(C(=O)c2ccc(F)cc2)CC1	.	.	.	.	.	/	/
CC(=O)c1ccc(NC(=O)NC2CCCCN(Cc3cccc(Cl)c3)C2=O)cc1 (configuration not stated)	/	.	.	.	.	/	/
Cc1csc(NC(=O)CSc2sc3c(O)cc(=O)[nH]c3c2C#N)n1	.	.	.	.	6.6	.	.
CC(O)/C=C/c1ccc2ccccc2n1 (configuration not stated)	.	.	.	.	.	/	/
Cn1c(Nc2ccccc2)nc2ccccc21	.	.	.	.	.	/	/
CN(C)C=Nc1nonc1-c1ccc(Cl)cc1	.	.	.	.	.	/	/
CCN(CCn1cccn1)C(=O)c1cc(COc2ccc(F)c(F)c2)on1	.	.	.	.	.	/	/
CC1(c2nnc(-c3ccc(F)cc3)o2)CC(c2ccccc2)=NO1 (configuration not stated)	.	.	.	.	.	/	/
SMILES	DAX1 inh-1	DAX1 inh-2	ssDAF12 agonist	hgDAF12 agonist	hcDAF12 agonist	LXRb hcDAF ctr	hcDAF12 ag
O=C(CSc1n[nH]c(=O)n1C1CC1)c1ccc(F)cc1	/	.	.	.	.	/	/
CC(C)=N/N=C(/c1ccc([N+](=O)[O-])cc1)C12CN3CN(CN(C3)C1)C2	.	.	.	.	6.9	.	.
N#CCC[C@H]1CC[C@]2(CCCN(C(=O)c3ccccc3)C2)O1	/	.	.	.	.	/	/
O=C(N/N=C\c1cc2c(cc1[N+](=O)[O-])OCO2)c1cccs1	.	.	.	.	.	/	/
CN(C)CC(=O)N[C@H]1C[C@@H]2O[C@@H](CO)CC[C@@H]2O[C@@H]1CCc1ccc(-c2ccc(F)cc2)cc1	/	.	.	.	.	/	/
O=C(Nc1ccc2c(c1)OCCO2)C(=O)NC1CC1	.	.	.	.	6.8	.	.
O=C(COC(=O)c1cccc(S(=O)(=O)N2CCc3ccccc32)c1)Nc1ncc(Cl)cc1Cl	.	.	.	.	6.8	.	.
CCOC(=O)c1cccc(NC(=O)c2ccc(NC(=O)c3ccco3)cc2)c1	.	.	.	.	.	/	/
C=CCOC(=O)C1=C(C)N=c2sc(=C3C(=O)N(CC(=O)O)c4ccccc43)c(=O)n2C1c1ccc(OC)cc1 (configuration not stated)	/	.	.	.	.	/	/
COCc1c(C(=O)Nc2nc(C)cs2)oc2ccccc12	.	.	.	.	6.8	.	5.7
Cn1cc(/C=N/NC(N)=S)c2ccccc21	.	.	.	.	.	/	/
Nc1cc2nn(-c3ccccc3)nc2cc1Cl	.	4.4	3.4	22	14	.	17
COCCCNC(=O)CCC(=O)NNc1nc2ccccc2c2nc(C)nn12	.	.	.	.	7.2	.	.
O=c1nc2s/c(=C\c3ccc(-c4ccccc4[N+](=O)[O-])o3)c(=O)n2nc1-c1ccccc1	.	.	.	.	6.9	.	.
Cc1sc2c(c1C)CN(CCN1CCOCC1)CN2C(=O)c1ccccc1	.	.	.	.	9.6	.	6.0
CC(=O)Oc1ccc2occ(-c3ccccc3)c2c1	.	.	.	.	.	/	/
Cn1c(SCc2ccccc2)nc2c1c(=O)[nH]c(=O)n2C	.	.	.	.	.	/	/
NNc1nc2ccc(F)cc2s1	.	.	.	.	10.0	.	.
COC(=O)[C@]12C[C@H](CC(=O)N3CCN(C(=O)c4ccco4)CC3)C(=O)N(Cc3ccc(Cl)cc3Cl)C1=C[C@H](C1CCCC1)O[C@@H]2C	/	.	.	.	.	/	/
C(=C/c1ccccc1)/c1ccccc1	/	.	.	.	.	/	/
Cc1ccc(Nc2nnc(SCC(=O)NCCN3C(=O)CSC3=O)s2)cc1C	.	.	.	10.8	12.2	.	.
Cc1noc(C)c1S(=O)(=O)N(CC(=O)N1CCn2c1nc1ccccc12)c1ccc(C(C)C)cc1	.	.	.	.	8.4	.	.
CN(C)/C=N/c1nc2ccc3c(c2s1)CCCC3	.	.	.	10.6	6.7	.	6.4
COc1cc([N+](=O)[O-])ccc1NC(=O)c1cccc(NC(=O)C(C)C)c1	.	.	.	.	.	/	/
CC(=O)NC(c1ccccc1)c1nc2ccccc2[nH]1 (configuration not stated)	.	.	.	.	.	/	/
SMILES	DAX1 inh-1	DAX1 inh-2	ssDAF12 agonist	hgDAF12 agonist	hcDAF12 agonist	LXRb hcDAF ctr	hcDAF12 ag
CN(c1ccc(NC(=O)CCc2c[nH]c3ccccc23)cc1)c1ccccn1	/	.	.	.	.	/	/
O=C(CN1CCCCCC1)N/N=C/c1ccc2ccccc2c1	.	.	.	.	8.1	.	.
CCOc1ccc(NC(=O)CCc2c(C)nn(-c3ccc(N4CCCCC4)nn3)c2C)cc1	.	.	.	.	.	/	/
O=C1Nc2ccc(Br)cc2C12NNc1ccccc1O2 (configuration not stated)	.	.	.	.	6.9	.	.
CC(C)(C)Cc1c(-c2ccc(Br)cc2)nc2ccc(Br)cn12	.	.	.	.	.	/	/
CC(OP(=O)(O)C(NC(=O)[C@H](Cc1ccc(O)cc1)NC(=O)OC(C)(C)C)C(C)C)C(=O)O (some centres not stated)	/	/	.	.	.	/	/
